Only some compounds are listed: those with a hit (about 28% of all), similar ones and a draw of the others.
CYP2C9 inh: human CYP2C9 inhibition | P11712 | CYP2C9 Supersomes, luciferin-H conversion, luminescence | inhibition, % at 5 µM | 96,000 compounds, 20% hits | AID 777;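 active means blocking of liver enzyme CYP2C9 beyond about 50% at 5 µM, limit read from the data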
PTK2B oligo ant: Pyk2 (human) oligomerization antagonism; Q14289; Q293 cells, Pyk2 FERM NanoBiT luminescence; hits give low values; z-score (the deposit names both 25 µM and 10 µM); 99,000 compounds, 0.83% hits; AID 1347419;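 active means Z-score of -3 or lower, scaled per plate to the spread of control and sample wells; inactive means z-score above -3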;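 further: negative z-score means lost luminescence so less FERM oligomerization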
CYP2C9 activ: activators of human CYP2C9; P11712; recombinant CYP2C9, luciferin-H conversion, luminescence; hits give high values; factor 1 = untreated enzyme, 0 = blocked; activation factor at 5 µM; 96,000 compounds, 1.4% hits; AID 1024;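 active means activation factor of 2 or more for CYP2C9 at a 5 µM dose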
CYP2C19 activ: increases human CYP2C19 enzyme activity; activation factor at 5 µM; AID 1025; 96,000 tested, under 10 active; recombinant CYP2C19, luciferin-H EGE luminescence; hits give high values; 0 = fully inhibited enzyme, 1 = untreated enzyme; P33261;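 active means activation factor of at least 2 at 5 µM in the primary screen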
Target sequence (P33261 whole entry, looked up): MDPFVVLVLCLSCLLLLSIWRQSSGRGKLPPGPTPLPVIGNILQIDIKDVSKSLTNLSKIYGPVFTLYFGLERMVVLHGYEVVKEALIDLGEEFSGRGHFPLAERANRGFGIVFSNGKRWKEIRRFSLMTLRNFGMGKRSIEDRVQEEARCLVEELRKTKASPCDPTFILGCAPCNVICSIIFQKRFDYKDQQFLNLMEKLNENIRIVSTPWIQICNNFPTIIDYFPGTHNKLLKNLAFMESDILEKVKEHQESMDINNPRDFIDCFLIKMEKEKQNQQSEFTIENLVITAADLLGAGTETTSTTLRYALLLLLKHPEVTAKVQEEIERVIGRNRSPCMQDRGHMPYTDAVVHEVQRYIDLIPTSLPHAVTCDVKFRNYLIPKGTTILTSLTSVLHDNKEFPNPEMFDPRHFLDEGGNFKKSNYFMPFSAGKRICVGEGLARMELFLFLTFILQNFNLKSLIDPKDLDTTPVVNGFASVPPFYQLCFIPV
CYP2C19 inh: blocks human cytochrome P450 2C19 | P33261 | CYP2C19 Supersomes, luciferin-H EGE luminescence, 30 min | inhibition, % at 5 µM | 96,000 compounds, 21% hits | AID 778;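 active means CYP2C19 inhibition above a set limit at 5 µM in the primary screen, cut at about 50% in these data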
Hits are given with their value; n = inactive; x = no result shown.

SMILES | CYP2C9 inh | PTK2B oligo ant | CYP2C9 activ | CYP2C19 activ | CYP2C19 inh
COC(=O)COc1ccc(S(=O)(=O)N2CCc3ccccc3C2)cc1 | n | n | 2 | n | 66
CCC(c1nnnn1Cc1ccc(F)cc1)N(CCCO)Cc1cc2cc3c(cc2[nH]c1=O)OCO3 (stereo not drawn) | n | n | n | n | 55
O=C(CN1C(=O)c2ccccc2C1=O)Nc1ccccc1C(=O)NC1CCCCC1 | 65 | n | n | n | n
Cc1cc(C)nc(NC2=NC3CCCCC3N2)n1 (stereo not drawn) | n | n | n | n | n
Cc1ccc(C(=O)OCC(=O)N2CC(=O)Nc3ccccc32)s1 | n | n | n | n | n
Cc1ccc(S(=O)(=O)NC(=O)CSc2nc3ccccc3s2)cc1 | n | n | n | n | n
CCOC(=O)C1=C(O)/C(=C\c2ccc(CNC(=O)C(=O)Nc3ccccc3)o2)N=C1C | n | n | n | n | n
CS(=O)(=O)N1CCN(C/C=C/c2ccccc2)CC1 | n | n | n | n | n
COC(=O)CCC(=O)Nc1cccc(Br)c1 | n | n | n | n | n
COc1cc2c(cc1OC)C1=C(C#N)CCC(=O)N1CC2 | x | n | x | x | x
Cc1ccc2c(c1)-c1c(cnn1CC(=O)N(CCC#N)c1ccccc1)CO2 | n | x | n | n | n
Clc1ccc(OCc2nnc(SCCN3CCCCC3)n2Cc2ccco2)cc1 | n | n | n | n | n
C/C=C/c1ccc(OCCCN2C(=O)NC(C)(C)C2=O)c(OC)c1 | n | n | n | n | n
CCOc1ccc(S(=O)(=O)Nc2cc(OC)c(OC)cc2C(=O)O)cc1 | 73 | n | n | n | n
O=C(c1ccc(-n2cnnn2)cc1)N1CCCCC1 | x | n | x | x | x
CNS(=O)(=O)c1cc(OC)ccc1OC | n | n | n | n | n
CC(=O)c1cccc(NC=C2C(=O)OC3(CCCCC3)OC2=O)c1 | n | n | n | n | n
CC(C)(Oc1cccc2ccccc12)C(=O)O | n | n | n | n | n
CC1=C(C(=O)NCc2ccccc2)C(c2ccc(C)o2)n2ncnc2N1 (stereo not drawn) | n | n | n | n | n
COc1cccc(S(=O)(=O)Nc2cccc(C(=O)N3CCCCCC3)c2)c1 | x | n | x | x | x
O=C(C(c1ccccc1)c1ccccc1)N1CCN(Cc2ccco2)CC1 | x | n | x | x | x
O=c1cc(CSc2nnc(COc3ccccc3Cl)o2)nc2sccn12 | 53 | n | n | n | 88
Cc1cc(N2C(=O)C(=O)/C(=C(/O)c3ccccc3)C2c2cccs2)no1 (stereo not drawn) | 70.8 | n | n | n | n
O=CNCC(=O)NCCc1ccc(Cl)cc1 | n | n | n | n | n
COc1ccc(-c2noc(CCC(=O)Nc3nc4ccccc4s3)n2)cc1 | 68.0 | x | n | n | n
SMILES | CYP2C9 inh | PTK2B oligo ant | CYP2C9 activ | CYP2C19 activ | CYP2C19 inh
CC(C)c1ccc(NC(=O)COc2nnc(-c3cccs3)c(-c3cccs3)n2)cc1 | 86 | n | n | n | 80
CC(NC(=O)NC1CCCCC1)C(c1cccs1)N1CCN(C)CC1 (stereo not drawn) | n | x | n | n | n
CSC1=NCCN1C(=O)COc1ccccc1 | n | x | n | n | n
Cc1nn(C)c(Cl)c1NC(=O)OCc1ccc(Cl)cc1Cl | n | n | n | n | 68
Cc1cc(C)n(CCOc2ccc(Cl)cc2Cl)n1 | n | n | n | n | 96.8
COc1ccc(CN(Cc2cccnc2)C(=S)NCCc2ccccc2)cc1OC | 94.5 | n | n | n | 96.1
CCc1ccc(OCC(=O)NC(NC(=S)Nc2ccc(C)cc2C)C(Cl)(Cl)Cl)cc1 (stereo not drawn) | 57 | n | n | n | 54
c1ccc(C(Cc2nc(-c3ccccn3)no2)c2ccccc2)cc1 | 54 | n | n | n | n
CCOC(=O)C1=C(C)NC(=O)NC1c1ccc(NC(C)=O)cc1 (stereo not drawn) | n | n | n | n | n
COc1ccc(C(=O)N2CCc3cc(OC)c(OC)cc3C2c2cccc([N+](=O)[O-])c2)cc1OC (stereo not drawn) | 69 | n | n | n | n
O=C(Nc1ccccc1)c1ccccc1NS(=O)(=O)c1ccc(Cl)s1 | x | n | x | x | x
COC(=O)[C@H](Cc1ccccc1)NC(=O)NCC1CCCO1 (stereo partly drawn) | n | n | n | n | n
